Among the data in PubChem BioAssay (NCATS) are max response, outcome and Potency values, retold here.

Holding throughout (assay): Cytotoxic Profiling of Annotated Libraries Using Quantitative High-Throughput Screening (AID 1296008); also: nearly all actives have a fitted effect of over 60% in size
Holding throughout (conditions): Five cell lines viability, CellTiter-Glo ATP luminescence, 48-72 h; max response: hits give low values
Background: ATP-based viability assays read luminescence as a measure of living cells.

For one experiment, the system named is CRL-7250. In outline:
(§1)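 Cells exposed to compounds for 48 or 72 hr at 37 degrees Celsius. Viability read as ATP-coupled luminescence with CellTiter-Glo after 10 min at room temperature.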

A further experiment deals with HEK293. Summed up: as §1
In the next experiment the test system is HaCat. In outline: as §1
For the next experiment, the system named is KB-3-1. Summed up: as §1
For a further experiment, the system named is NIH3T3. Summed up:
as §1

Each structure is given as a SMILES string. Inconclusive results are not listed. Values without a mark were called inactive. Calls of active or inactive are those of the source. Calls follow the shape of the dose curve; as a rule, active = well fitted inhibition curve with a large enough effect; inconclusive = small, poorly fitted or top-dose-only effect; inactive = flat fitted curve, though single readings scatter.
% is scaled to controls: 0 for no effect and ±100 for the full control effect; potency is read from the fitted curve at half-maximal effect.

In the case of `COC(=O)c1ccnc(-c2cc(C(=O)NCCc3ccccc3)ccn2)c1`, the max response with CRL-7250 is -12.7%; in the experiment on HEK293 it was -3.61%; in the experiment with HaCat, 1.24%; in the experiment with KB-3-1, 1.93%; in the experiment on NIH3T3 it was 1.58%.

Take `C=C[C@H]1[C@H](O[C@@H]2O[C@H](CO)[C@@H](O)[C@H](O)[C@H]2O)OC=C(C(=O)OC)[C@H]1C/C=C(/C=O)[C@@H]1C(C(=O)OC)=CO[C@@H](O[C@@H]2O[C@H](CO)[C@@H](O)[C@H](O)[C@H]2O)[C@@H]1C=C`: the max response is -8.61% in the experiment with CRL-7250; -29.3% with HEK293; -4.96% in the experiment on HaCat; 1.41% in the experiment on KB-3-1; 4.13% in the experiment with NIH3T3.

With `COc1ccc(CNC(=O)c2cc(-c3cncc(C)c3)ncc2-c2nccs2)nc1OC`, the molecule was called inactive with CRL-7250 and in the experiment on KB-3-1. The figures for the max response in the experiment with HEK293, in the experiment on HaCat and in the experiment on NIH3T3 were -57.9%, -36.2% and -26.3%, respectively.

On to `Cc1ccc(-c2ccc3ncc4c(c3n2)n(C2CCN(C(=O)[C@H](C)O)CC2)c(=O)n4C)cn1`, for which the Potency with CRL-7250 was 0.146 µM (active); in the experiment with HEK293 it was 0.082 µM (active); in the experiment with HaCat, 1.46 µM (active); in the experiment with KB-3-1, 0.116 µM (active); in the experiment on NIH3T3, 0.231 µM (active).

`O=C(O)c1cn(C2CC2)c2cc(N3C[C@@H]4C[C@H]3CN4)c(F)cc2c1=O`: the max response was -3.63% in the experiment on CRL-7250, -1.22% with HEK293, -12.6% in the experiment with HaCat and -4.63% in the experiment on NIH3T3. In the experiment with KB-3-1, the result was inactive.

In the case of `CC1=C(CO)C(=O)O[C@@H]([C@@H](C)[C@H]2CC[C@H]3[C@@H]4C[C@H]5O[C@]56[C@@H](O)C=CC(=O)[C@]6(C)[C@H]4CC[C@]23C)C1`, the Potency with CRL-7250 was 3.99 µM (active); in the experiment on HEK293, 1.12 µM (active); in the experiment on HaCat, 3.17 µM (active); in the experiment on KB-3-1, 2.82 µM (active); in the experiment with NIH3T3, 5.63 µM (active).

With `COC(=O)C[C@H]1C(C)(C)[C@H](OC(C)=O)C2CC3=C4CC(=O)O[C@@H](c5ccoc5)[C@]4(C)CCC3[C@@]1(C)C2=O` (stereo not given in full), the max response with CRL-7250 is 3.53%; in the experiment on HEK293, -19.9%; with HaCat, 1.4%; in the experiment with KB-3-1 it was 4.19%; with NIH3T3 it was -4.77%.

As for `COc1cc2c(cc1OC)CC(=O)N(CCCNC[C@H]1Cc3cc(OC)c(OC)cc31)CC2`, the result in the experiment with CRL-7250 and in the experiment on KB-3-1 was inactive. Further, the max response in the experiment with HEK293 was -6.01%; in the experiment on HaCat it was -2.44%; with NIH3T3 it was -0.121%.

Regarding `CS(=O)(=O)N(CC(=O)NCC1CC1)c1cc(C(F)(F)F)ccc1Cl`, the max response is -0.912% with CRL-7250; 0.809% with HEK293; -2.56% with HaCat; 5.98% in the experiment with KB-3-1; -6.39% in the experiment on NIH3T3.

Turning to `Cc1cc(C)cc(C(=O)NOCCCCCC(=O)NO)c1`, the Potency is 8.2 µM (active) in the experiment on CRL-7250; 1.64 µM (active) with HEK293; 1.84 µM (active) in the experiment on HaCat; 2.06 µM (active) in the experiment with KB-3-1; 5.8 µM (active) in the experiment with NIH3T3.

As for `CC(C)CC1NC(=O)C2CC3(O)c4ccccc4NC3N2C1=O` (stereo not given), the max response is -2.34% in the experiment with CRL-7250; 2.06% with HEK293; -17.2% with HaCat; 7.2% in the experiment with KB-3-1; -1.31% in the experiment with NIH3T3.

With `C/C=C/C=C/C(O)=C1\C(O)=C(C)C(=O)[C@@]2(C)OC(=O)[C@@](C)(NC(=O)/C=C/C(=O)O)[C@@H]12`, the max response with CRL-7250 is -29.7%; in the experiment with HEK293 it was -6.48%; in the experiment on HaCat it was -17.6%; in the experiment with KB-3-1, -1.41%; in the experiment with NIH3T3, -1.65%.

Consider `COc1ccc(CCC(=O)c2c(O)cc(O)cc2O[C@@H]2O[C@H](CO)[C@@H](O)[C@H](O)[C@H]2O)cc1`, for which the max response is -5.63% in the experiment on CRL-7250; -3.22% in the experiment on HEK293; -11.7% with HaCat; 8.59% in the experiment on KB-3-1; -8.41% with NIH3T3.

Take `CCOc1ccc(NC(=S)N2CCC(C(O)(c3ccccc3)c3ccccc3)CC2)cc1`: the max response in the experiment on CRL-7250 is -3%; with HEK293 it was -4.42%; with HaCat, 1.92%; with NIH3T3, -1.64%. Moreover, the outcome with KB-3-1 was inactive.

In the case of `CC(C)=CCC[C@](C)(O[C@@H]1O[C@H](CO[C@@H]2O[C@H](CO)[C@@H](O)[C@H](O)[C@H]2O)[C@@H](O)[C@H](O)[C@H]1O)C1CC[C@]2(C)[C@@H]1[C@H](O)CC1[C@@]3(C)CC[C@H](O[C@@H]4O[C@H](CO)[C@@H](O)[C@H](O)[C@H]4O[C@@H]4O[C@H](CO)[C@@H](O)[C@H](O)[C@H]4O)C(C)(C)[C@@H]3CC[C@]12C` (stereo not given in full), the max response with CRL-7250 is -3.43%; in the experiment with HEK293, 0.0713%; with HaCat, 3.42%; in the experiment with KB-3-1 it was -1.36%; with NIH3T3 it was 4.71%.

Regarding `O=C(O)c1cc(-c2c(-c3ccccc3)nn3ccccc23)n[nH]c1=O`, the result in the experiment on CRL-7250 and in the experiment on KB-3-1 was inactive. Besides, the figures for the max response with HEK293, in the experiment on HaCat and in the experiment with NIH3T3 were -2.65%, -37.3% and -3.95%, respectively.

`C=C1CC[C@@H]2[C@@](C)(CO[C@@H]3O[C@H](CO)C(O)[C@H](O)C3O)[C@H](O)CC[C@@]2(C)[C@@H]1CC/C(C)=C/CO` (stereo not given in full): the result in the experiment with CRL-7250 and in the experiment with KB-3-1 was inactive. For the same molecule, the max response with HEK293 is 1.32%; in the experiment with HaCat, -3.82%; with NIH3T3 it was -10.1%.

`C=C1CCC2C(C)(C(=O)O)CCCC2(C)C1CCC(C)CC(=O)O` (stereo not given): the max response was 1.5% in the experiment on CRL-7250; -0.0508% with HEK293; 3.35% in the experiment with HaCat; -0.708% in the experiment on KB-3-1; -9.77% in the experiment with NIH3T3.
